The nature of assay [1]: qHTS assay to identify small molecule inhibitors of chordoma cells - UCH-2 (AID 1259356; also: series mostly up to about 46 µM). (Quantitative high-throughput screening tests each substance at several concentrations.)
Assay [2] in a line: P-glycoprotein substrates identified in KB-8-5-11 adenocarcinoma cell line, qHTS therapeutic library screen (AID 1346987). Also: nearly all actives have a fitted effect of over 65% in size. Also: potency is read from the fitted curve at half-maximal effect. Conditions: outcome: dose series up to 44.5 µM unless noted. An outline of the steps:
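Steps: plate 500 KB-8-5-11 cells/well in DMEM + 10% FCS (colchicine removed); pin compounds in dose-response; incubate 72 h, 37 degree C, 5% CO2; add CellTiter-Glo, 5 min; read luminescence.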

A short description of assay [3]: P-glycoprotein substrates identified in KB-3-1 adenocarcinoma cell line, qHTS therapeutic library screen (AID 1346986). Also: nearly all actives have a fitted effect of over 60% in size. Particulars: outcome: dose series up to 44.5 µM unless noted. An outline of the steps: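 KB-3-1 parental and colchicine-selected P-gp-overexpressing KB-8-5-11 cells (colchicine omitted during assay), 500 cells/well, dosed in dose-response for 72 h at 37 °C; CellTiter-Glo luminescence. Cytotoxic: curve class -1.1 to -2.4, max response >50%, AC50 < 10 uM.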

Assay [4] is described as follows: Identifying Small Molecule Inhibitors of Pancreatic Cancer Stem Cells (SN12C, Adherent) (AID 1259358).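 Also: cell survival measured after 48 h of compound exposure.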 An outline of the steps:
(§1)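 Endpoint: ATP-based luminescence, 48 h drug exposure. Bortezomib at 9.2 uM final as full-kill control; DMSO vehicle as negative control; activity normalized between vehicle and cell-free wells.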

A short description of assay [5]: Identifying Small Molecule Inhibitors of Pancreatic Cancer Stem Cells (SN12C, Spheroid) (AID 1259360). An outline of the steps: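 Spheroids grown 14 days in stem cell media on nonadherent hydrogel before screening; cells attached 4 h, then compound exposure 48 h at 37C, 5% CO2. CellTiter-Glo luminescence normalized to DMSO (no inhibition) and no-cell wells (full inhibition).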

The nature of assay [6]: Identifying Small Molecule Inhibitors of Pancreatic Cancer Stem Cells (A278, Adherent) (AID 1259361).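 Also: viability read after 48 h compound exposure; nearly all actives have a fitted effect of over 35% in size.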 An outline of the steps:
as §1

A short description of assay [7]: qHTS assay to identify small molecule inhibitors of chordoma cells - UCH-1 (AID 1259355). Also: potency is read from the fitted curve at half-maximal effect; series mostly up to about 46 µM; nearly all actives have a fitted effect of over 55% in size. An outline of the steps: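 Cells (800/well) were seeded and left overnight at 37 C, 5% CO2, then treated with drugs at 15 concentrations plus a combination mix of auranofin, camptothecin, doxorubicin, rubitecan and topotecan. Viability after 48hr was read by CellTiter-Glo luminescence.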

“And” between values parts separate entries of the source, which are not always exact repeats. Identical values can stand only once. Inconclusive results are not listed. Where a call stands in place of a potency, no number is given. Some compounds were tested as several samples or in several runs, with calls that do not always agree. The source made the active and inactive calls. Calls follow the shape of the dose curve; as a rule, active = well fitted curve in the direction sought with a large enough effect; inconclusive = small, poorly fitted or top-dose-only effect, or another doubt; inactive = no such curve, though single readings can be large; an effect the other way counts as inactive or inconclusive.

`Cc1ccccc1N1C(=O)c2cc(S(N)(=O)=O)c(Cl)cc2NC1C` (stereo not given): the compound was called inactive in assay [1]. In assay [2], the Potency result was “inactive”. With `COc1ccccc1N1CCN(CC(O)COc2cccc3ccccc23)CC1` (stereo not given), the compound was classed as inactive in assay [1]. Still for that read-out and setting: in the case of `CC12CC3CC(C)(C1)CC(N)(C3)C2` it was “inactive”.

With `CN(C)CCOC(c1ccccc1)c1ccccc1`, the call in assay [1] and in assay [3] was inactive. Also, the Potency entry in assay [2] was “inactive”.

Consider `OCCN(CCO)c1nc(N2CCCCC2)c2nc(N(CCO)CCO)nc(N3CCCCC3)c2n1`, for which, in assay [1], the compound was called inactive. Regarding `CC[C@@]1(O)C(=O)OCc2c1cc1n(c2=O)Cc2cc3c(CN(C)C)c(O)ccc3nc2-1`, the Potency in assay [2] was 5.9 µM (active) and 8.2 µM (active). For the compound `Clc1ccc2c(c1)C(N1CCNCC1)=Nc1ccccc1O2`, the compound was classed as inactive in assay [1]. Besides, in assay [2], the Potency entry was “inactive and 20.6 µM (active)”. Turning to `Cc1cc(C(C)(C)C)c(O)c(C)c1CC1=NCCN1`, the result in assay [1] was inactive. Further, the Potency entry in assay [2] is “inactive”. Consider `O=C1c2c(O)ccc(O)c2C(=O)c2c(NCCNCCO)ccc(NCCNCCO)c21`, for which the Potency in assay [2] is 5.26 µM (active). In the case of `COc1ccc(CCN(C)CCCC(C#N)(c2ccc(OC)c(OC)c2)C(C)C)cc1OC` (stereo not given), in assay [4], the Potency entry is “inactive”. In assay [5], the compound was classed as inactive. The IC50 (viability decrease) result in assay [6] was “inactive”. Besides, the Potency in assay [2] is 20.6 µM (active). Consider `CN1CCC(=C2c3ccccc3C=Cc3ccccc32)CC1`, for which, in assay [1], the result was inactive. As for `NS(=O)(=O)c1cc2c(cc1Cl)NCNS2(=O)=O`, the result in assay [1] was inactive. Also, the Potency result in assay [2] is “inactive”. Take `CCCCc1oc2ccccc2c1C(=O)c1cc(I)c(OCCN(CC)CC)c(I)c1`: the result in assay [1] was inactive. In addition, the Potency entry in assay [2] was “inactive”. Regarding `COc1cc2nc(N(C)CCCNC(=O)C3CCCO3)nc(N)c2cc1OC` (stereo not given), in assay [1], the result was inactive. The Potency result in assay [2] is “inactive”. With `OCCN1CCN(CCCN2c3ccccc3Sc3ccc(C(F)(F)F)cc32)CC1`, the Potency in assay [7] was 31.6 µM (active); in assay [2], 16.6 µM (active) and 18.4 µM (active). Turning to `CN(C)C(=O)C(CCN1CCC(O)(c2ccc(Cl)cc2)CC1)(c1ccccc1)c1ccccc1`, the compound was called inactive in assay [1]. In addition, the Potency in assay [2] is 18.7 µM (active). Regarding `Cn1c(=O)c2c(ncn2C)n(C)c1=O`, the call in assay [1] was inactive. The Potency entry in assay [2] was “inactive”.

`CN(Cc1cnc2nc(N)nc(N)c2n1)c1ccc(C(=O)N[C@@H](CCC(=O)O)C(=O)O)cc1`: the result in assay [1] was inactive. Further, the Potency in assay [2] was 10.3 nM (active) and 37.2 nM (active).

With `Cc1cc(C(C)(C)C)cc(C)c1CC1=NCCN1`, the compound was called inactive in assay [1]. Moreover, the Potency result in assay [2] was “inactive”.

Values taken from PubChem BioAssay (NCATS).
